Experiment [1] deals with Paired box protein Pax-6 (Homo sapiens) (UniProt P26367). In words: ATG_Pax6_CIS: Attagene CIS-FACTORIAL HepG2 Assay for human Paired Box 6 (PAX6) (AID 2282956). The following applies: HepG2 CIS-FACTORIAL PAX6 reporter transcription, RNA readout; actives raise or lower the signal. The method, boiled down:
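DMSO-referenced bidirectional fits of reporter mRNA fluorescence; HepG2 with transient cis-promoter MRTUs, 24 h post-dose, RT-PCR plus capillary electrophoresis detection.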

Experiment [2] is described as follows: ATG_PXRE_CIS: Attagene CIS-FACTORIAL HepG2 Assay for human Pregnane X Receptor Element (PXRE) (AID 2282957). The following applies: HepG2 Attagene CIS-FACTORIAL PXRE reporter, mRNA; actives raise or lower the signal. In a few lines:
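Bidirectional activity, baselined to DMSO, derived from reporter mRNA fluorescence (RT-PCR plus capillary electrophoresis) in HepG2 cells bearing cis-promoter reporter units, 24 h exposure.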

Experiment [3] is described as follows: ATG_PPRE_CIS: Attagene CIS-FACTORIAL HepG2 Assay for human Peroxisome Proliferator-activated Response Element (PPRE) (AID 2282958). Particulars: HepG2 PPRE cis-element reporter, Attagene transcription factor profiling; actives raise or lower the signal. In a few lines: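 Read-out: fluorescent reporter mRNA fragments resolved by capillary electrophoresis after RT-PCR. HepG2 cells carried transiently transfected PPRE-driven cis reporter constructs and were dosed for 24 h; gain or loss of signal fitted relative to DMSO.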

Experiment [4] in a line: ATG_RORE_CIS: Attagene CIS-FACTORIAL HepG2 Assay for human RAR-related Orphan Receptor Element (RORE) (AID 2282959). Particulars: HepG2 Attagene cis-factorial RORE reporter, mRNA; actives raise or lower the signal. In a few lines:
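Readout: fluorescent reporter mRNA by RT-PCR plus capillary electrophoresis, 24 h after dosing transfected HepG2 cells. Endogenous transcription factor activity on a cis promoter element is measured. Gain or loss of signal fitted against DMSO.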

Experiment [5] is described as follows: ATG_Sox_CIS: Attagene CIS-FACTORIAL HepG2 Assay for human SRY-box transcription factor (SOX) (AID 2282960). The following applies: HepG2 Attagene cis-factorial SOX reporter, mRNA; actives raise or lower the signal. In a few lines:
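Read-out: fluorescent RT-PCR products of SOX1-linked reporter transcripts resolved by capillary electrophoresis, fitted bidirectionally against DMSO. Transiently transfected HepG2 cells, 24 h after chemical exposure, endogenous transcription factor activity.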

The target in experiment [6] is Transcription factor Sp1 (Homo sapiens) (UniProt P08047). In words: ATG_Sp1_CIS: Attagene CIS-FACTORIAL HepG2 Assay for human Specificity Protein 1 (Sp1) (AID 2282961). The following applies: HepG2 Sp1 cis-reporter transcription, actives raise or lower the signal. The method, boiled down: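 Read-out: fluorescence of 6-FAM-labeled, HpaI-digested RT-PCR products separated by capillary electrophoresis. HepG2 cells carried transfected cis-element reporter units and were exposed to chemicals for 24 h; gain or loss of signal fitted relative to DMSO.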
Sequence of Transcription factor Sp1 (Homo sapiens) (P08047 whole entry, looked up): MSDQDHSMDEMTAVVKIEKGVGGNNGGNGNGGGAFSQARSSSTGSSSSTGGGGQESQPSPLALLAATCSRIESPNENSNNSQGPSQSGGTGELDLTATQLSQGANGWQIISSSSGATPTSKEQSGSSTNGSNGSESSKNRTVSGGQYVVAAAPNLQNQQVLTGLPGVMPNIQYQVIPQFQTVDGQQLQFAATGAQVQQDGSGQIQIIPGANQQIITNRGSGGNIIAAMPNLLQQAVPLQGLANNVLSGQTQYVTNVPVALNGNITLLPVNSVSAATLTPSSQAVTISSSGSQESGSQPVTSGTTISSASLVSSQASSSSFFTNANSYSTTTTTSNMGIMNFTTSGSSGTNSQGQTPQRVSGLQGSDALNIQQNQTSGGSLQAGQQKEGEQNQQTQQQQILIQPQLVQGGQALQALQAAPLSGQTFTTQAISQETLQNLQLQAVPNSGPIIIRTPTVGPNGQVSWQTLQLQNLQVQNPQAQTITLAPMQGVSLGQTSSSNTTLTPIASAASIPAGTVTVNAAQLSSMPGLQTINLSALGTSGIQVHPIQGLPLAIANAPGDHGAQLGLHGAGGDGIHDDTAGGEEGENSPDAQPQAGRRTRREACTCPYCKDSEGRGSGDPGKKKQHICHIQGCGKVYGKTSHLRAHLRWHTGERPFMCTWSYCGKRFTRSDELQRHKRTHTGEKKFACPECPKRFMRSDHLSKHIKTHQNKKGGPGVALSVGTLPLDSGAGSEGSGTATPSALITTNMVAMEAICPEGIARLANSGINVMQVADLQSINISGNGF

Experiment [7] can be described thus: ATG_SREBP_CIS: Attagene CIS-FACTORIAL HepG2 Assay for human Sterol Regulatory Element Binding (SREBP) (AID 2282962). Particulars: HepG2 Attagene cis-factorial SREBP reporter, mRNA; actives raise or lower the signal. In a few lines: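 In this cis-format assay, HepG2 liver cells express reporters controlled by promoter elements responsive to native transcription factors. Exposure lasts 24 h; reporter mRNA fluorescence from capillary electrophoresis gives the signal, fitted bidirectionally against DMSO.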

Experiment [8] concerns the target Signal transducer and activator of transcription 3 (Homo sapiens) (UniProt P40763). The experiment in a line: ATG_STAT3_CIS: Attagene CIS-FACTORIAL HepG2 Assay for human Signal Transducer and Activator of Transcription 3 (STAT3) (AID 2282963). Particulars: HepG2, Attagene cis-factorial STAT3 reporter transcription; actives raise or lower the signal. The method, boiled down:
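HepG2, MRTU-transfected, 24 h dosing. RNA → RT → PCR → FAM label → HpaI → CE. Bidirectional fit vs DMSO.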

Experiment [9] is described as follows: ATG_TA_CIS: Attagene CIS-FACTORIAL HepG2 Assay for human TA Basal Promoter (AID 2282964). The following applies: HepG2 Attagene CIS-factorial TA basal promoter reporter; actives raise or lower the signal. The method, boiled down:
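HepG2 cells transiently transfected with multiplexed cis-promoter reporter units, dosed 24 h. Reporter mRNA measured by RT-PCR, 6-FAM labelling, HpaI digestion and capillary electrophoresis; bidirectional fit versus DMSO baseline, serving as background control.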

Experiment [10] in a line: ATG_TCF_b_cat_CIS: Attagene CIS-FACTORIAL HepG2 Assay for human T-Cell-Factor with beta-catenin (TCF/b-cat) (AID 2282965). The following applies: HepG2 TCF/beta-catenin cis-reporter transcription, actives raise or lower the signal. In a few lines: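 HepG2 cells transiently transfected with multiple cis-promoter-regulated reporter transcription units, so endogenous transcription factor activity is measured. Reporter mRNA read 24 hours after dosing by RT-PCR, fluorescent labelling and capillary electrophoresis; bidirectional fitting against DMSO.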

Experiment [11] is described as follows: ATG_TAL_CIS: Attagene CIS-FACTORIAL HepG2 Assay for human TAL Basal Promoter (AID 2282966).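 Note: background control endpoint measuring basal TAL promoter reporter mRNA not a specific factor.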 Particulars: HepG2 Attagene cis-factorial TAL promoter reporter; actives raise or lower the signal. In a few lines: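 Human hepatoma HepG2 cells, transfected with promoter-regulated reporter units, were treated 24 h. Reporter transcript levels, measured through RT-PCR and capillary electrophoresis, were fitted for gain or loss relative to DMSO.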

For experiment [12], the target named is Nuclear receptor subfamily 1 group I member 3 (Homo sapiens) (UniProt Q14994). In words: ATG_CAR_TRANS: Attagene TRANS-FACTORIAL HepG2 Assay for human Constitutive Androstane Receptor (CAR) (AID 2282969; active = hit-call score of the fitted dose curve at least 0.9, where 1 is the maximum;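 note: activators raise reporter mRNA above DMSO so AC50 marks induction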). The following applies: HepG2 Attagene TRANS-FACTORIAL CAR reporter. The method, boiled down:
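Steps: transient transfection of HepG2 with multiple GAL4-UAS reporter units; 24 h compound incubation; RNA isolation, RT-PCR, 6-FAM primer extension, HpaI digest; capillary electrophoresis. Gain-of-signal relative to DMSO negative control.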

Experiment [13] addresses Estrogen receptor (Homo sapiens) (UniProt P03372). The experiment in a line: ATG_ERa_TRANS: Attagene TRANS-FACTORIAL HepG2 Assay for human Estrogen Receptor alpha (ERa) (AID 2282970; active = hit-call score of the fitted dose curve at least 0.9, where 1 is the maximum). Particulars: HepG2 Attagene TRANS ERa GAL4 reporter, mRNA. In a few lines: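 Signal derives from fluorescence of labelled reporter PCR fragments separated by capillary electrophoresis. HepG2 cells transiently carrying multiple GAL4-UAS reporter units were treated 24 hours, and induction above DMSO baseline was fitted as activity.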

In experiment [14] the target is X-box-binding protein 1 (Homo sapiens) (UniProt P17861). The experiment in a line: ATG_Xbp1_CIS: Attagene CIS-FACTORIAL HepG2 Assay for human X-box Binding Protein 1 (XBP1) (AID 2282972). Particulars: HepG2 XBP1 cis-element reporter, Attagene multiplex; actives raise or lower the signal. In a few lines: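 Changes in reporter transcript abundance, read by RT-PCR and capillary electrophoresis, reflect endogenous transcription factor activity. Transfected HepG2 cells received compound for 24 hours; DMSO defined baseline for bidirectional analysis.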
Sequence of X-box-binding protein 1 (Homo sapiens) (P17861 whole entry, looked up): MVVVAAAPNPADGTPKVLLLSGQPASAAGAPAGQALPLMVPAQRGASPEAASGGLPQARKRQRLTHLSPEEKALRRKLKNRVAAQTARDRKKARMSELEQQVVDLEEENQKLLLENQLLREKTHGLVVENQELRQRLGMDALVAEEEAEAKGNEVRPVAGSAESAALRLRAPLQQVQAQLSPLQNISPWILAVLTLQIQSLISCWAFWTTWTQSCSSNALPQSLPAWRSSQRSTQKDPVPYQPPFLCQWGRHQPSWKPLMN

Experiment [15] can be described thus: ATG_GAL4_TRANS: Attagene TRANS-FACTORIAL HepG2 Assay for GAL4 (Internal Marker) (AID 2282976; active = hit-call score of the fitted dose curve at least 0.9, where 1 is the maximum). The following applies: HepG2 Attagene TRANS GAL4 internal marker reporter. The method, boiled down:
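Liver HepG2 line bearing multiplexed GAL4-UAS reporter constructs; 24 h chemical treatment. Transcripts were quantified as fluorescent fragments on capillary electrophoresis after RT-PCR and HpaI cut, with activity fitted upward from DMSO.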

Experiment [16] can be described thus: ATG_TGFb_CIS: Attagene CIS-FACTORIAL HepG2 Assay for human Transforming Growth Factor (TGF) (AID 2282967). Particulars: HepG2 Attagene CIS TGFb reporter, mRNA transcription; actives raise or lower the signal. The method, boiled down:
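HepG2 cells transiently transfected with cis-promoter-driven multiplexed reporter units; 24 h compound exposure. Reporter mRNA measured by RT-PCR, 6-FAM labeling, HpaI digestion and capillary electrophoresis; bidirectional fit versus DMSO baseline.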

Experiment [17] is described as follows: ATG_M_19_TRANS: Attagene TRANS-FACTORIAL HepG2 Assay for M19 Transcription Factor (Internal Marker) (AID 2282974; active = hit-call score of the fitted dose curve at least 0.9, where 1 is the maximum). The following applies: HepG2 Attagene TRANS-FACTORIAL M19 internal marker reporter. The method, boiled down:
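24 h chemical exposure of transiently transfected HepG2 (MRTU library). RNA → oligo(dT) RT → PCR → 6-FAM labelling → HpaI cut → CE fluorescence. Positive-direction fit vs DMSO baseline; background internal-marker readout.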

Experiment [18] addresses Estrogen-related receptor gamma (Homo sapiens) (UniProt P62508). In words: ATG_ERRg_TRANS: Attagene TRANS-FACTORIAL HepG2 Assay for human Estrogen-Related Receptor gamma (ERRg) (AID 2282977; active = hit-call score of the fitted dose curve at least 0.9, where 1 is the maximum;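 note: hits increase reporter signal over DMSO so potencies reflect activators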). The following applies: HepG2 Attagene TRANS reporter, ERRg transactivation. In a few lines:
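Exogenous NR-Gal4 chimera activity measured as reporter transcript induction after 24 h in transiently transfected HepG2 cells. RNA reverse-transcribed, PCR-amplified, 6-FAM-labelled and resolved by capillary electrophoresis; increase over DMSO baseline.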

Inconclusive results are not listed. Calls of active or inactive are those of the source. Rule for the calls, unless noted: active = hit-call score of the fitted dose curve at least 0.9, where 1 is the maximum; inactive = score below 0.9.

Among the data in PubChem BioAssay (EPA / NIEHS) are outcome and AC50 values, retold here.

Sequence of Signal transducer and activator of transcription 3 (Homo sapiens) (P40763 whole entry, looked up): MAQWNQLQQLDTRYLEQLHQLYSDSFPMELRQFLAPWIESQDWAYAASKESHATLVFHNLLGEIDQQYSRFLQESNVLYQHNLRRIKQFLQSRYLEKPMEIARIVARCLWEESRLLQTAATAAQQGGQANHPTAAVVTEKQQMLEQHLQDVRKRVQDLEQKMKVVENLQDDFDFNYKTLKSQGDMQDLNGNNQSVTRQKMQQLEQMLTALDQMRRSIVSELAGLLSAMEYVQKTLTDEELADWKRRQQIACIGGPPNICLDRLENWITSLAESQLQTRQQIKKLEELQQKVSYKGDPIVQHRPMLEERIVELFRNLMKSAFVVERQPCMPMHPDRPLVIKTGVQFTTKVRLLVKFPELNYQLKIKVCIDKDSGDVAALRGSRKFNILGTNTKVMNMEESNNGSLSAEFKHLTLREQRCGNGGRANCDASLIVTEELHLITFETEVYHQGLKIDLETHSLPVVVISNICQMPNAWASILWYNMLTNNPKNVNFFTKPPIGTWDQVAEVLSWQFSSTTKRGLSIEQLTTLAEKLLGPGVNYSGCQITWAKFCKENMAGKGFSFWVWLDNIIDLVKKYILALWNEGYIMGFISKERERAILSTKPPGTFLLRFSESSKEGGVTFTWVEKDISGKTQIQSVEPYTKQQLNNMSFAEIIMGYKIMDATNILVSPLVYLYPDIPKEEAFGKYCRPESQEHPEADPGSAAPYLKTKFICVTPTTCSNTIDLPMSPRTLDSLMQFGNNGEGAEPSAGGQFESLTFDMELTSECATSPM
Sequence of Estrogen receptor (Homo sapiens) (P03372 whole entry, looked up, the tested form may be a part): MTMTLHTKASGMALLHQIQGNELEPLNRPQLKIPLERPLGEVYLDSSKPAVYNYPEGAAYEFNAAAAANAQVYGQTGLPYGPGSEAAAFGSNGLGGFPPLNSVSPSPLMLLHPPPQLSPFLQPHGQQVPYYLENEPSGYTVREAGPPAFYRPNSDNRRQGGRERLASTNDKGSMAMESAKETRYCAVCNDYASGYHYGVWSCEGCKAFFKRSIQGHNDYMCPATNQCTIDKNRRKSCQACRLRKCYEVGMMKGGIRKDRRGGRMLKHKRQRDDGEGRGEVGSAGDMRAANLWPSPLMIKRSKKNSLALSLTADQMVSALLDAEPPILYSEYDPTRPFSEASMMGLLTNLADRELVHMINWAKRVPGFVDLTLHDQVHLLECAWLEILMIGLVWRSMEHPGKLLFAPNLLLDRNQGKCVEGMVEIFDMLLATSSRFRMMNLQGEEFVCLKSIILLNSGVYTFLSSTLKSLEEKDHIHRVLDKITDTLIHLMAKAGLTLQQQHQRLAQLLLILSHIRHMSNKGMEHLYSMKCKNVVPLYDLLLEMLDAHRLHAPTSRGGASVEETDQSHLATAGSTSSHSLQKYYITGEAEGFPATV
Sequence of Paired box protein Pax-6 (Homo sapiens) (P26367 whole entry, looked up): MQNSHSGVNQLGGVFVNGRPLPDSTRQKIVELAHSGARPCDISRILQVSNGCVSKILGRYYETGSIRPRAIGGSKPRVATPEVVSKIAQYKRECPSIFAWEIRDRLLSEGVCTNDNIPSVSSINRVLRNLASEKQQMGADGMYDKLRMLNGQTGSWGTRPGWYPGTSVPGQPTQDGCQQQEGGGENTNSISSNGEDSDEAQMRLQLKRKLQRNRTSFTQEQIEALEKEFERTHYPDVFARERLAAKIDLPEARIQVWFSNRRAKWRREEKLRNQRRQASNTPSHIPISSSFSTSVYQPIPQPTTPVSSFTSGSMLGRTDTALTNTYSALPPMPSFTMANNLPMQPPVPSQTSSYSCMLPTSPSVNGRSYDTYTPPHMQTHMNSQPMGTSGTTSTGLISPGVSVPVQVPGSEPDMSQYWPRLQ
Sequence of Nuclear receptor subfamily 1 group I member 3 (Homo sapiens) (Q14994 whole entry, looked up, the tested form may be a part): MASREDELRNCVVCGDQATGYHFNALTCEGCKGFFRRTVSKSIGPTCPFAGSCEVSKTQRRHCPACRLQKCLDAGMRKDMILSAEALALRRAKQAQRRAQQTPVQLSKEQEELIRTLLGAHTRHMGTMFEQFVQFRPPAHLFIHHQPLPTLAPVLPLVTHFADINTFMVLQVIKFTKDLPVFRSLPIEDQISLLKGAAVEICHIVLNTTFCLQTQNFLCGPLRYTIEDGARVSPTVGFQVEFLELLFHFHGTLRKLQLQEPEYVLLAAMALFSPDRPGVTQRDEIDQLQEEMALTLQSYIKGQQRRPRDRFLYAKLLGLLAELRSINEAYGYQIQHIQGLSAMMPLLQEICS
Sequence of Estrogen-related receptor gamma (Homo sapiens) (P62508 whole entry, looked up, the tested form may be a part): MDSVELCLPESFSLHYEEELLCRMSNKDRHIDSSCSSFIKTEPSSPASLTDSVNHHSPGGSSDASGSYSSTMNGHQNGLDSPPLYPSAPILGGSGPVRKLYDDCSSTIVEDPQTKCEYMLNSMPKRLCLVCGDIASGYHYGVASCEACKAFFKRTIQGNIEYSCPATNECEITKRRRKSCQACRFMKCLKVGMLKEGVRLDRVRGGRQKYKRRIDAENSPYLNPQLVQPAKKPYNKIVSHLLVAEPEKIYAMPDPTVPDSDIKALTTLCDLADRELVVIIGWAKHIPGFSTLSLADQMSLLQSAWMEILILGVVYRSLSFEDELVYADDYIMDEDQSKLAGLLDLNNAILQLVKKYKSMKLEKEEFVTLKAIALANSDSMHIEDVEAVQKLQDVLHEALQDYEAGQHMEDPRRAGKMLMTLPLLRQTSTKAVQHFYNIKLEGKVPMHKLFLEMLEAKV

In the case of `CCCCCCCCCCCCCCCCCC#N`, the compound was called inactive in experiment [1], in experiment [2], in experiment [3], in [4], in experiment [5] and in [6]. The call in experiment [7], in experiment [8], in experiment [9], in [10], in experiment [11] and in experiment [12] was inactive. Further, the compound was classed as inactive in experiment [13], in [14] and in experiment [15].

A word on the AC50: it is the midpoint of the concentration-response curve, whichever way the signal moves. Consider `N#CCc1ccc(Cl)cc1Cl`, for which the outcome in experiment [1], in experiment [3], in experiment [4], in [5], in [6] and in experiment [7] was inactive. Also, the compound was classed as inactive in experiment [8], in experiment [9], in experiment [10], in experiment [11], in experiment [16] and in experiment [12]. For the same compound, the call in [13], in [14] and in [17] was inactive. The AC50 in experiment [2] is 61.8 µM (active).

On to `O=S1(=O)OC(c2ccc(O)cc2)(c2ccc(O)cc2)c2ccccc21`, for which the compound was classed as inactive in [1], in experiment [3], in [4], in experiment [5], in experiment [6] and in experiment [7]. Also, the result in experiment [8], in experiment [9], in experiment [10], in [11], in experiment [16] and in [14] was inactive. For the same compound, the result in experiment [17] and in experiment [18] was inactive. Also, the AC50 in experiment [2] was 13.9 µM (active); in experiment [13], 23.2 µM (active).

With `COCC(C)N` (stereo unspecified), the result in experiment [1], in [3], in [4], in experiment [5], in [6] and in [7] was inactive. Besides, the outcome in experiment [8], in experiment [9], in experiment [10], in experiment [11], in experiment [16] and in [14] was inactive. The compound was classed as inactive in experiment [17]. The AC50 in [2] was 83.6 µM (active).
